Assay results reported in PubChem BioAssay (EPA / NIEHS).
Values joined by “and” are separate entries in the source; they are usually repeats but may differ in a detail not shown here. Equal values may be shown once. Inconclusive results are not listed. Some structures have more than one record in an assay (separate samples or runs), and their calls can disagree. Active and inactive are the calls of the source. Rule for the calls: active = hit-call score of the fitted dose curve at least 0.9, where 1 is the maximum; inconclusive = response in the unintended direction; inactive = score below 0.9.

biological target: Cellular tumor antigen p53 (Homo sapiens) (UniProt P04637); assay: TOX21_p53_BLA_p5_ratio: Tox21 HCT-116 p53 Agonism Beta-lactamase Assay, Ratio, Phase 5 (AID 2283599)
How it was run: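 HCT-116 p53-bla cells (4000/well) plated 5 h, dosed with compound (217-fold DMSO dilution) for 16 h at 37 C; CCF4-AM substrate 2 h at room temperature. Activity is the 460/530 nm emission ratio (405 nm excitation), fitted in gain-of-signal direction versus DMSO.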

Chain of Cellular tumor antigen p53 (Homo sapiens) (P04637 whole entry, looked up): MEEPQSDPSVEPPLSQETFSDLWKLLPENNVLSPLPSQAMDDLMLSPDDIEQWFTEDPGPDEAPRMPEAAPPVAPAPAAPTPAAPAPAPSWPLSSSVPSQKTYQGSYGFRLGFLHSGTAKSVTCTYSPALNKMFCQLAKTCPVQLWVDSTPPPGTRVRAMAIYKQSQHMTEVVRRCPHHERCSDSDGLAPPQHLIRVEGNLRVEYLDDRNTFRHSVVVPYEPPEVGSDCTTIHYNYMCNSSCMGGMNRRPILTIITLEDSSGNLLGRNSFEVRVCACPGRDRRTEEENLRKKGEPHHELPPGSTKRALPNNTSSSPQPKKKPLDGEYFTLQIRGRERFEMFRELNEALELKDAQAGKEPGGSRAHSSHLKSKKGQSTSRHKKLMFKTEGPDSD

Row | SMILES | outcome | AC50
1 | OCCCCO | inactive | 
2 | CCOC(=O)CCN(SN(C)C(=O)Oc1cccc2c1OC(C)(C)C2)C(C)C | inactive | 
3 | O=C(CBr)c1ccc(O)cc1 | inactive | 
4 | CCC(C)(C#N)N=NC(C)(C#N)CC (stereo not drawn) | inactive | 
5 | c1ccc2c(c1)Oc1ccccc1O2 | inactive | 
6 | O=[N+]([O-])c1ccc(Nc2ccccc2)cc1 |  | 52.5 µM (active) and 84.9 µM (active)
7 | C=CCCl | inactive | 
8 | O=S1(=O)OC(c2cc(Br)c(O)c(Br)c2)(c2cc(Br)c(O)c(Br)c2)c2ccccc21 | inactive | 
9 | Nc1ccc(-c2ccccc2)cc1 | inactive | 
10 | CNC(=O)O/N=C/C(C)(C)S(C)(=O)=O | inactive | 
11 | CN(C)[C@@H]1C(=O)C(C(N)=O)=C(O)[C@@]2(O)C(=O)C3=C(O)c4c(O)ccc(Cl)c4[C@@](C)(O)[C@H]3C[C@@H]12 | inactive | 
12 | CCNc1nc(NCC)nc(SC)n1 | inactive | 
13 | CCC[N+](CCC)(CCC)CCC | inactive | 
14 | O=S(=O)(c1ccc(Cl)cc1)c1cc(Cl)c(Cl)cc1Cl | inactive | 
15 | Cc1cc(C(C)(C)c2ccc(O)c(C)c2)ccc1O | inactive | 
16 | CC(C)[C@@H](Nc1ccc(C(F)(F)F)cc1Cl)C(=O)OC(C#N)c1cccc(Oc2ccccc2)c1 (stereo partly drawn) | inactive | 
17 | CCCCOC(=O)COC(=O)c1ccccc1C(=O)OCCCC | inactive | 
18 | Cc1cc(Cl)ccc1OC(C)C(=O)O (stereo not drawn) | inactive | 

Row | SMILES | outcome | AC50
19 | CC(C)(C1CCC(O)CC1)C1CCC(O)CC1 (stereo not drawn) | inactive | 
20 | Clc1cc(C(Cl)(Cl)Cl)cnc1Cl | inactive | 
21 | Cc1cc(SCc2sc(-c3ccc(C(F)(F)F)c(F)c3)nc2C)ccc1OCC(=O)O |  | 70.2 µM (active)
22 | Nc1nc(=S)[nH][nH]1 | inactive | 
23 | CS(=O)(=O)c1ccc(C(=O)C2C(=O)CCCC2=O)c(Cl)c1COCC(F)(F)F | inactive | 
24 | Clc1ccc(C(Cl)(Cl)Cl)cn1 | inactive | 
25 | ClCCCCl | inactive | 
26 | O=C(Cc1ccccc1)OCCc1ccccc1 | inactive | 
27 | CC(O)(CS(=O)(=O)c1ccc(F)cc1)C(=O)Nc1ccc(C#N)c(C(F)(F)F)c1 (stereo not drawn) | inactive | 
28 | O=C(O)COc1ccc(Cl)cc1 | inactive | 
29 | O=C=Nc1ccc(Cl)cc1 | inactive | 
30 | Cc1cc(C(F)(C(F)(F)F)C(F)(F)F)ccc1NC(=O)c1cccc(I)c1C(=O)NC(C)(C)CS(C)(=O)=O | inactive | 
31 | O=c1oc2ccccc2c(O)c1C(CC(O)c1ccc(-c2ccc(Br)cc2)cc1)c1ccccc1 (stereo not drawn) |  | 27.2 µM (active) and 14.3 µM (active)
32 | CCCCCCCCBr | inactive | 
33 | O=C(NC(=O)c1c(F)cccc1F)Nc1cc(Cl)c(OC(F)(F)C(F)C(F)(F)F)cc1Cl (stereo not drawn) | inactive | 
34 | CC(C)(C#N)N=NC(C)(C)C#N | inactive | 
35 | O=C(NC(=O)c1c(F)cccc1F)Nc1cc(Cl)c(F)c(Cl)c1F | inactive | 
36 | CCOC(=O)C(SP(=S)(OC)OC)c1ccccc1 (stereo not drawn) | inactive | 

system: not listed separately; assay: TOX21_p53_BLA_p5_viability: Viability Assessment in the Tox21 HCT-116 p53 Agonism Beta-lactamase Assay, Phase 5 (AID 2283600)
How it was run: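 4000 cells/well; 5 h pre-incubation; DMSO compounds pin-transferred, 217-fold dilution; 16 h, 37C/5% CO2; CCF4-AM 2 h RT; CellTiter-Glo 30 min RT; luminescence.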

Row | SMILES | outcome | AC50
37 | OCCCCO | inactive | 
38 | CCOC(=O)CCN(SN(C)C(=O)Oc1cccc2c1OC(C)(C)C2)C(C)C | inactive | 
39 | O=C(CBr)c1ccc(O)cc1 | inactive | 
40 | CCC(C)(C#N)N=NC(C)(C#N)CC (stereo not drawn) | inactive | 
41 | c1ccc2c(c1)Oc1ccccc1O2 | inactive | 
42 | O=[N+]([O-])c1ccc(Nc2ccccc2)cc1 | inactive | 66.3 µM (active)
43 | O=S1(=O)OC(c2cc(Br)c(O)c(Br)c2)(c2cc(Br)c(O)c(Br)c2)c2ccccc21 | inactive | 
44 | Nc1ccc(-c2ccccc2)cc1 | inactive | 
45 | CNC(=O)O/N=C/C(C)(C)S(C)(=O)=O | inactive | 
46 | CN(C)[C@@H]1C(=O)C(C(N)=O)=C(O)[C@@]2(O)C(=O)C3=C(O)c4c(O)ccc(Cl)c4[C@@](C)(O)[C@H]3C[C@@H]12 | inactive | 
47 | CCNc1nc(NCC)nc(SC)n1 | inactive | 
48 | O=S(=O)(c1ccc(Cl)cc1)c1cc(Cl)c(Cl)cc1Cl | inactive | 
49 | Cc1cc(C(C)(C)c2ccc(O)c(C)c2)ccc1O | inactive | 
50 | CC(C)[C@@H](Nc1ccc(C(F)(F)F)cc1Cl)C(=O)OC(C#N)c1cccc(Oc2ccccc2)c1 (stereo partly drawn) | inactive | 
51 | CCCCOC(=O)COC(=O)c1ccccc1C(=O)OCCCC | inactive | 
52 | Cc1cc(Cl)ccc1OC(C)C(=O)O (stereo not drawn) | inactive | 
53 | Clc1cc(C(Cl)(Cl)Cl)cnc1Cl | inactive | 
54 | Cc1cc(SCc2sc(-c3ccc(C(F)(F)F)c(F)c3)nc2C)ccc1OCC(=O)O |  | 40.6 µM (active)
55 | Nc1nc(=S)[nH][nH]1 | inactive | 
56 | CS(=O)(=O)c1ccc(C(=O)C2C(=O)CCCC2=O)c(Cl)c1COCC(F)(F)F | inactive | 
57 | Clc1ccc(C(Cl)(Cl)Cl)cn1 | inactive | 
58 | ClCCCCl | inactive | 
59 | CC(O)(CS(=O)(=O)c1ccc(F)cc1)C(=O)Nc1ccc(C#N)c(C(F)(F)F)c1 (stereo not drawn) | inactive | 
60 | O=C=Nc1ccc(Cl)cc1 | inactive | 
61 | Cc1cc(C(F)(C(F)(F)F)C(F)(F)F)ccc1NC(=O)c1cccc(I)c1C(=O)NC(C)(C)CS(C)(=O)=O | inactive | 
62 | O=c1oc2ccccc2c(O)c1C(CC(O)c1ccc(-c2ccc(Br)cc2)cc1)c1ccccc1 (stereo not drawn) | inactive | 19.3 µM (active)
63 | O=C(NC(=O)c1c(F)cccc1F)Nc1cc(Cl)c(OC(F)(F)C(F)C(F)(F)F)cc1Cl (stereo not drawn) | inactive | 
64 | CC(C)(C#N)N=NC(C)(C)C#N | inactive | 
65 | O=C(NC(=O)c1c(F)cccc1F)Nc1cc(Cl)c(F)c(Cl)c1F | inactive | 
66 | CCOC(=O)C(SP(=S)(OC)OC)c1ccccc1 (stereo not drawn) | inactive | 
